According to publication PMC7862700, “An all-to-all approach to the identification of sequence-specific readers for epigenetic DNA modifications on cytosine”:

Key:
Test in all cases: DAPPL (digital affinity profiling via proximity ligation, sequencing); 10 mM Tris-HCl pH 7.5, 50 mM NaCl, 1 mM DTT, 4% glycerol, room temperature, 30 min; GST-TFs on glutathione beads, 16-mer random dsDNA library, 0.1% formaldehyde crosslink after washing; high values mean tight binding
Settings in all cases: protein: recombinant; tags: N-terminal GST; dsDNA, one strand shown
ERF = molecular target: T1, ERF (Homo sapiens, UniProt P50548 1-548)
T1 sequence: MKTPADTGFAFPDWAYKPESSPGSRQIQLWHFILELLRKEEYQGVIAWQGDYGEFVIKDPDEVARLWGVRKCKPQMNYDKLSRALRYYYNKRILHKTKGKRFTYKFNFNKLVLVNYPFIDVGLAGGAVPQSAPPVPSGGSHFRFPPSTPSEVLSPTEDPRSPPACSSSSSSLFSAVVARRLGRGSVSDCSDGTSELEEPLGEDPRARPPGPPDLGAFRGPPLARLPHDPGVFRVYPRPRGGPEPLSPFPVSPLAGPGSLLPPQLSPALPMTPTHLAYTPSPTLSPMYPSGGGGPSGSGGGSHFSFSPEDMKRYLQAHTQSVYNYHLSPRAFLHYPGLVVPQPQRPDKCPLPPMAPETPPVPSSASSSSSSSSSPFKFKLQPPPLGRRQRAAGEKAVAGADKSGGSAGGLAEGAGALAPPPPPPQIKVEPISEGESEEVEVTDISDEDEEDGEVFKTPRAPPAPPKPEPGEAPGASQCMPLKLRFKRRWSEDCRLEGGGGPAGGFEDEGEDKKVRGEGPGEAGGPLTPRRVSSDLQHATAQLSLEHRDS
In short: (§1)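 Beads coated with glutathione captured GST-fused human transcription factors that had been expressed in yeast, and the factors were then given DNA barcodes and pooled with a tag-only sample. The pools were incubated with 200 nmole of a random double-stranded 16-mer DNA library in Tris/NaCl/DTT/glycerol buffer for 30 min at room temperature, washed, crosslinked with 0.1% formaldehyde and proximity-ligated with BsaI/T4 ligase at 37 °C for 1 h. PCR amplification and Illumina NextSeq500 sequencing came last. Binding signal is each hexamer's read frequency for a factor divided by its frequency for the tag-only sample.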

ETV3L = molecular target: T2, ETV3L (Homo sapiens, UniProt Q6ZN32 1-361)
T2 sequence: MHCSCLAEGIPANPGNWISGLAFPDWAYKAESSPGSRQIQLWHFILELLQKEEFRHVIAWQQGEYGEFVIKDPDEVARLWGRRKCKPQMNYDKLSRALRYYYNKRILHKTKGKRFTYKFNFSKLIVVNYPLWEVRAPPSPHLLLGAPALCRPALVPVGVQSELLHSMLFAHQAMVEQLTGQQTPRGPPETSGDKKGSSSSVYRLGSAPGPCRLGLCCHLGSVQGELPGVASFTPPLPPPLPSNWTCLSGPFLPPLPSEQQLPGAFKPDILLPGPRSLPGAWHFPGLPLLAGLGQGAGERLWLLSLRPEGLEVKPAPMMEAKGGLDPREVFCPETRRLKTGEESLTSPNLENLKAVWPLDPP
In short: as §1

ETS2 = molecular target: T3, ETS2 (Homo sapiens, UniProt P15036 1-469)
T3 sequence: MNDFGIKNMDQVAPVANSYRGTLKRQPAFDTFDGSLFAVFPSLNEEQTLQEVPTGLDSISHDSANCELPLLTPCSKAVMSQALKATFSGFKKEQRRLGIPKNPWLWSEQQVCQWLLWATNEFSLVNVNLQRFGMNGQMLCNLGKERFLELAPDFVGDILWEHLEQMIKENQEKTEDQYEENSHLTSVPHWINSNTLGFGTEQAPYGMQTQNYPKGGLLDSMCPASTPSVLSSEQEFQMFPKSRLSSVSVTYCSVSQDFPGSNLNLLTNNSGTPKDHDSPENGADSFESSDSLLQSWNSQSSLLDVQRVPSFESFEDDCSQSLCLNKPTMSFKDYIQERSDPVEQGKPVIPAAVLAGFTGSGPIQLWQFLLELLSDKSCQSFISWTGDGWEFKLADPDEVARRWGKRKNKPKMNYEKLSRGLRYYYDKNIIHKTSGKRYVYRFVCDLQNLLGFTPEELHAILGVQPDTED
In short: as §1

SPDEF = molecular target: T4, SPDEF (Homo sapiens, UniProt O95238 1-335)
T4 sequence: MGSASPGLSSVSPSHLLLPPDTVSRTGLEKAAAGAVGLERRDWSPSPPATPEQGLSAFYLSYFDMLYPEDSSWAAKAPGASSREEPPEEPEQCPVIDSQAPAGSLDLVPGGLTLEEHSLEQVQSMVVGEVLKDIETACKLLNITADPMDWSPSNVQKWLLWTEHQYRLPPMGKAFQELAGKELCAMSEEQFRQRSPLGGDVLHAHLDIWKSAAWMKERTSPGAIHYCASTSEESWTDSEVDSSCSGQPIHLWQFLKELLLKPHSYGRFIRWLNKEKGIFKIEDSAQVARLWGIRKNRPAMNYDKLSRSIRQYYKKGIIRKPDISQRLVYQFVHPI
In short: as §1

ETV7 = molecular target: T5, ETV7 (Homo sapiens, UniProt Q9Y603 1-341)
T5 sequence: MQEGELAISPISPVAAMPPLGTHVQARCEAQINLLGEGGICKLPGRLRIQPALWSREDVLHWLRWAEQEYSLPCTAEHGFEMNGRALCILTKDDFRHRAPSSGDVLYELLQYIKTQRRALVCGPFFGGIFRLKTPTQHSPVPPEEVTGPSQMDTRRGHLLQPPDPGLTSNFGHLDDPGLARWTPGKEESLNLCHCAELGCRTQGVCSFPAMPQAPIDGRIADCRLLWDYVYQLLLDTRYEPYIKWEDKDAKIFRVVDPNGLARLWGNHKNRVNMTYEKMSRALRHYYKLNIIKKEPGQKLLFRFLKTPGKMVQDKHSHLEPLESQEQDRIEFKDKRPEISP
In short: as §1

ELF5 = molecular target: T6, ELF5 (Homo sapiens, UniProt Q9UKW6-2 1-255)
T6 sequence: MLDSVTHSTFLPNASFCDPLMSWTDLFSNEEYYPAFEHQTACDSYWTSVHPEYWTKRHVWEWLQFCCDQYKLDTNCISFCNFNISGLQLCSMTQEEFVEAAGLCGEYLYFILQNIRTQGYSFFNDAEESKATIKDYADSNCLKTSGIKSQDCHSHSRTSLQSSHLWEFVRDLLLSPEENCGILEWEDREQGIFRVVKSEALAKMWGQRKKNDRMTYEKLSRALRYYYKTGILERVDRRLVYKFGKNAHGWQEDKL
In short: as §1

ETV3 = molecular target: T7, ETV3 (Homo sapiens, UniProt P41162-2 1-143)
T7 sequence: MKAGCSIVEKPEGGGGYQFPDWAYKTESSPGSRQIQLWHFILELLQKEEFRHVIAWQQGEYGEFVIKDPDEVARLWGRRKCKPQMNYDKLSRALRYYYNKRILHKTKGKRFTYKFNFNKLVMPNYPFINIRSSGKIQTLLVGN
In short: as §1

ETV6 = ETV6 (Homo sapiens, UniProt P41212 1-452)
Chain of ETV6 (P41212 whole entry): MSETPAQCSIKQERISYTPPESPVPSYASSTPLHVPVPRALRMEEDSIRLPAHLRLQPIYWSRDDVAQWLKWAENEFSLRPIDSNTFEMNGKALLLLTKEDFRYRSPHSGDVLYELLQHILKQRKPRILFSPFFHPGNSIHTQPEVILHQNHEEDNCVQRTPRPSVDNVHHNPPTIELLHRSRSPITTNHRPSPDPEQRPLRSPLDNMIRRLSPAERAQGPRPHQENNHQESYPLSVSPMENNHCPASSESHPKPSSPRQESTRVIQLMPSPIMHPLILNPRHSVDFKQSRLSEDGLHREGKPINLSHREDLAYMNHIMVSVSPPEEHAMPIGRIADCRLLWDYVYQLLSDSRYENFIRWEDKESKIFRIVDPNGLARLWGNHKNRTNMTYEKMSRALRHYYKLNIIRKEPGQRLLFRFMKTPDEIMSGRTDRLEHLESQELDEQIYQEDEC
In short: as §1

Q: How did the binding signal (ERF) turn out when TATCTT was run?
A: 1.32 fold enrichment (6-mer frequency, TF over GST control)

Q: What about the binding signal (ETV3L) of the same sequence?
A: 1.41 fold enrichment (6-mer frequency, TF over GST control)

Q: What about the binding signal (ETS2) of the same sequence?
A: 1.29 fold enrichment (6-mer frequency, TF over GST control)

Q: What about the binding signal (SPDEF) of the same sequence?
A: 1.32 fold enrichment (6-mer frequency, TF over GST control)

Q: And the binding signal (ETV7)?
A: 1.22 fold enrichment (6-mer frequency, TF over GST control)

Q: What about the binding signal (ELF5) of the same sequence?
A: 1.4 fold enrichment (6-mer frequency, TF over GST control)

Q: And the binding signal (ETV3)?
A: 1.25 fold enrichment (6-mer frequency, TF over GST control)

Q: What about the binding signal (ETV6) of the same sequence?
A: 1.18 fold enrichment (6-mer frequency, TF over GST control)

Q: With TACCTT as the sequence, how does the binding signal (ERF) read?
A: 1.51 fold enrichment (6-mer frequency, TF over GST control)

Q: What about the binding signal (ETV3L) of the same sequence?
A: 1.34 fold enrichment (6-mer frequency, TF over GST control)

Q: And the binding signal (ETS2)?
A: 1.44 fold enrichment (6-mer frequency, TF over GST control)

Q: And the binding signal (SPDEF)?
A: 1.39 fold enrichment (6-mer frequency, TF over GST control)

Q: What about the binding signal (ETV7) of the same sequence?
A: 1.37 fold enrichment (6-mer frequency, TF over GST control)

Q: And the binding signal (ELF5)?
A: 1.49 fold enrichment (6-mer frequency, TF over GST control)

Q: And the binding signal (ETV3)?
A: 1.29 fold enrichment (6-mer frequency, TF over GST control)

Q: What about the binding signal (ETV6) of the same sequence?
A: 1.5 fold enrichment (6-mer frequency, TF over GST control)

Q: CTCCCC was tested. Which binding signal (ERF) did it give?
A: 1.51 fold enrichment (6-mer frequency, TF over GST control)

Q: And the binding signal (ETV3L)?
A: 1.29 fold enrichment (6-mer frequency, TF over GST control)

Q: And the binding signal (ETS2)?
A: 1.33 fold enrichment (6-mer frequency, TF over GST control)

Q: And the binding signal (SPDEF)?
A: 1.28 fold enrichment (6-mer frequency, TF over GST control)

Q: And the binding signal (ETV7)?
A: 1.37 fold enrichment (6-mer frequency, TF over GST control)

Q: What about the binding signal (ELF5) of the same sequence?
A: 1.33 fold enrichment (6-mer frequency, TF over GST control)

Q: And the binding signal (ETV3)?
A: 1.38 fold enrichment (6-mer frequency, TF over GST control)

Q: What about the binding signal (ETV6) of the same sequence?
A: 1.36 fold enrichment (6-mer frequency, TF over GST control)

Q: Which results are given for TCTCTG?
A: binding signal (ERF): 1.49 fold enrichment (6-mer frequency, TF over GST control); binding signal (ETV3L): 1.49 fold enrichment (6-mer frequency, TF over GST control); binding signal (ETS2): 1.61 fold enrichment (6-mer frequency, TF over GST control); binding signal (SPDEF): 1.5 fold enrichment (6-mer frequency, TF over GST control); binding signal (ETV7): 1.29 fold enrichment (6-mer frequency, TF over GST control); binding signal (ELF5): 1.42 fold enrichment (6-mer frequency, TF over GST control); binding signal (ETV3): 1.48 fold enrichment (6-mer frequency, TF over GST control); binding signal (ETV6): 1.52 fold enrichment (6-mer frequency, TF over GST control)

Q: ATGCCT was tested. Which binding signal (ERF) did it give?
A: 1.42 fold enrichment (6-mer frequency, TF over GST control)

Q: And the binding signal (ETV3L)?
A: 1.28 fold enrichment (6-mer frequency, TF over GST control)

Q: What about the binding signal (ETS2) of the same sequence?
A: 1.43 fold enrichment (6-mer frequency, TF over GST control)

Q: What about the binding signal (SPDEF) of the same sequence?
A: 1.41 fold enrichment (6-mer frequency, TF over GST control)

Q: And the binding signal (ETV7)?
A: 1.26 fold enrichment (6-mer frequency, TF over GST control)

Q: And the binding signal (ELF5)?
A: 1.34 fold enrichment (6-mer frequency, TF over GST control)

Q: And the binding signal (ETV3)?
A: 1.4 fold enrichment (6-mer frequency, TF over GST control)

Q: And the binding signal (ETV6)?
A: 1.29 fold enrichment (6-mer frequency, TF over GST control)

Q: How did the binding signal (ERF) turn out when TTTTTG was run?
A: 1.35 fold enrichment (6-mer frequency, TF over GST control)

Q: And the binding signal (ETV3L)?
A: 1.38 fold enrichment (6-mer frequency, TF over GST control)

Q: And the binding signal (ETS2)?
A: 1.27 fold enrichment (6-mer frequency, TF over GST control)

Q: What about the binding signal (SPDEF) of the same sequence?
A: 1.28 fold enrichment (6-mer frequency, TF over GST control)

Q: What about the binding signal (ETV7) of the same sequence?
A: 1.25 fold enrichment (6-mer frequency, TF over GST control)

Q: And the binding signal (ELF5)?
A: 1.27 fold enrichment (6-mer frequency, TF over GST control)

Q: What about the binding signal (ETV3) of the same sequence?
A: 1.29 fold enrichment (6-mer frequency, TF over GST control)

Q: What about the binding signal (ETV6) of the same sequence?
A: 1.23 fold enrichment (6-mer frequency, TF over GST control)

Q: Which results are given for CTCCCG?
A: binding signal (ERF): 1.42 fold enrichment (6-mer frequency, TF over GST control); binding signal (ETV3L): 1.43 fold enrichment (6-mer frequency, TF over GST control); binding signal (ETS2): 1.52 fold enrichment (6-mer frequency, TF over GST control); binding signal (SPDEF): 1.65 fold enrichment (6-mer frequency, TF over GST control); binding signal (ETV7): 1.73 fold enrichment (6-mer frequency, TF over GST control); binding signal (ELF5): 1.74 fold enrichment (6-mer frequency, TF over GST control); binding signal (ETV3): 1.53 fold enrichment (6-mer frequency, TF over GST control); binding signal (ETV6): 1.57 fold enrichment (6-mer frequency, TF over GST control)

Q: With AGATCC as the sequence, how does the binding signal (ERF) read?
A: 1.08 fold enrichment (6-mer frequency, TF over GST control)

Q: And the binding signal (ETV3L)?
A: 1.13 fold enrichment (6-mer frequency, TF over GST control)

Q: And the binding signal (ETS2)?
A: 1.2 fold enrichment (6-mer frequency, TF over GST control)

Q: What about the binding signal (SPDEF) of the same sequence?
A: 2.08 fold enrichment (6-mer frequency, TF over GST control)

Q: And the binding signal (ETV7)?
A: 1.03 fold enrichment (6-mer frequency, TF over GST control)

Q: What about the binding signal (ELF5) of the same sequence?
A: 1.22 fold enrichment (6-mer frequency, TF over GST control)

Q: What about the binding signal (ETV3) of the same sequence?
A: 1.21 fold enrichment (6-mer frequency, TF over GST control)

Q: And the binding signal (ETV6)?
A: 1.1 fold enrichment (6-mer frequency, TF over GST control)

Q: How did the binding signal (ERF) turn out when TTTAAG was run?
A: 1.3 fold enrichment (6-mer frequency, TF over GST control)

Q: And the binding signal (ETV3L)?
A: 1.26 fold enrichment (6-mer frequency, TF over GST control)

Q: What about the binding signal (ETS2) of the same sequence?
A: 1.36 fold enrichment (6-mer frequency, TF over GST control)

Q: And the binding signal (SPDEF)?
A: 1.44 fold enrichment (6-mer frequency, TF over GST control)

Q: And the binding signal (ETV7)?
A: 1.33 fold enrichment (6-mer frequency, TF over GST control)

Q: What about the binding signal (ELF5) of the same sequence?
A: 1.32 fold enrichment (6-mer frequency, TF over GST control)

Q: And the binding signal (ETV3)?
A: 1.24 fold enrichment (6-mer frequency, TF over GST control)

Q: And the binding signal (ETV6)?
A: 1.26 fold enrichment (6-mer frequency, TF over GST control)
